# Experimental data as given in the antibiotic and cytotoxicity screens of Wong et al. (2023).
# Screen size: about 39,000 compounds; about 1,500 (3.8%) were called active. This excerpt belongs to a sample that is enriched for actives.
# System: HSkMC (human skeletal muscle cells)
# Assay: cytotoxicity call (relative viability < 0.9)
# Details: 10 µM
row,Compound,cytotoxicity call
1,O=C(C[C@@H]1CC[C@H]2[C@@H](COC[C@@H](O)CN2S(=O)(=O)c2cccc(Cl)c2)O1)NCCCN1CCOCC1,inactive
2,C[C@@H]1CN([C@@H](C)CO)C(=O)c2cc(NC(=O)Nc3ccc(C(F)(F)F)cc3)ccc2O[C@@H]1CN(C)C(=O)Nc1ccc(F)cc1,active
3,COc1ccc(NC(=O)Nc2ccc3c(c2)CC(=O)N([C@@H](C)CO)C[C@@H](C)[C@H](CN(C)CC2CCCCC2)O3)cc1,inactive
4,C[C@H]1CN([C@@H](C)CO)C(=O)Cc2cc(NC(=O)NC3CCCCC3)ccc2O[C@@H]1CN(C)C(=O)Nc1ccc(C(F)(F)F)cc1,inactive
5,C[C@H]1CN([C@@H](C)CO)C(=O)c2cc(NC(=O)Cc3ccccc3)ccc2O[C@@H]1CN(C)S(=O)(=O)c1ccccc1,inactive
6,COc1ccc(S(=O)(=O)N(C)C[C@@H]2Oc3ccc(NS(=O)(=O)c4cccs4)cc3C(=O)N([C@@H](C)CO)C[C@H]2C)cc1,inactive
7,Cc1noc(C)c1NC(=O)N(C)C[C@H]1OCCCC[C@H](C)Oc2ccc(NS(=O)(=O)c3ccc(F)cc3)cc2C(=O)N([C@@H](C)CO)C[C@H]1C,inactive
8,C[C@@H]1CN([C@@H](C)CO)C(=O)Cc2cc(NC(=O)Cn3cnnn3)ccc2O[C@@H]1CN(C)CC1CCCCC1,inactive
9,C[C@H](CO)N1C[C@H](C)[C@@H](CN(C)S(=O)(=O)c2ccccc2)Oc2ccc(NS(=O)(=O)c3ccc(F)cc3)cc2CC1=O,inactive
10,C[C@H]1CCCCO[C@@H](CN(C)Cc2ccc(C(F)(F)F)cc2)[C@@H](C)CN([C@@H](C)CO)C(=O)c2cc(NS(=O)(=O)c3ccc(Cl)cc3)ccc2O1,inactive
11,C[C@@H]1CN([C@H](C)CO)C(=O)c2cccc(NC(=O)Nc3ccc(C(F)(F)F)cc3)c2O[C@@H]1CN(C)C(=O)Nc1ccccc1,active
12,c1ccc(Nc2ncnc3sc(-c4ccccc4)cc23)cc1,inactive
13,C[C@H]1CN([C@@H](C)CO)C(=O)c2cc(NC(=O)Cn3cnnn3)ccc2O[C@@H]1CN(C)Cc1ccc(-c2ccccc2)cc1,inactive
14,C[C@@H]1CN([C@@H](C)CO)C(=O)c2cc(NC(=O)Nc3ccccc3)ccc2O[C@H]1CN(C)Cc1ccc(-c2ccccc2)cc1,inactive
15,C[C@@H]1CN([C@H](C)CO)C(=O)c2cc(NC(=O)Nc3ccc(C(F)(F)F)cc3)ccc2O[C@H]1CN(C)C(=O)Nc1ccc(F)cc1,inactive
16,CNc1cccc(CN)c1,inactive
17,C[C@@H]1CN([C@H](C)CO)C(=O)c2cc(NC(=O)Nc3ccccc3)ccc2O[C@@H](C)CCCCO[C@H]1CN(C)Cc1ccc(C(F)(F)F)cc1,active
18,CCC(=O)Nc1ccc2c(c1)C(=O)N(C)C[C@@H](OC)[C@H](C)CN(C(=O)CN1CCOCC1)[C@H](C)CO2,inactive
19,C[C@H](CO)N1C[C@H](C)[C@@H](CN(C)Cc2ccccc2)OCCCC[C@H](C)Oc2ccc(NC(=O)Nc3ccc(C(F)(F)F)cc3)cc2C1=O,active
20,CN(C)CC(=O)OCC(O)C(O)C(O)C(O)C(=O)[O-].[Na+] (stereo unspecified),inactive
21,COc1nc(N)nc2c1ncn2[C@@H]1O[C@H](CO)[C@@H](O)[C@@H]1O,inactive

row,Compound,cytotoxicity call
1,C[C@@H]1CCCCO[C@@H](CN(C)Cc2ccc(Cl)c(Cl)c2)[C@@H](C)CN([C@@H](C)CO)C(=O)c2cc(NC(=O)Cc3ccccc3)ccc2O1,inactive
2,C[C@@H]1CN([C@@H](C)CO)C(=O)c2cc(NC(=O)Nc3ccc(F)cc3)ccc2O[C@H]1CN(C)Cc1ccc(C(F)(F)F)cc1,active
3,C[C@@H]1CN([C@H](C)CO)C(=O)c2cc(NC(=O)Nc3cccc4ccccc34)ccc2O[C@H]1CN(C)Cc1ccccc1,inactive
4,C[C@@H]1CCCCO[C@H](CN(C)Cc2ccc(C(F)(F)F)cc2)[C@H](C)CN([C@@H](C)CO)C(=O)c2cc(NC(=O)Cc3ccccc3)ccc2O1,inactive
5,COc1ccc(S(=O)(=O)N(C)C[C@H]2Oc3c(NC(=O)NC(C)C)cccc3C(=O)N([C@H](C)CO)C[C@H]2C)cc1,inactive
6,COc1ccc2c3c([nH]c2c1)[C@@H](CO)N(Cc1ccc(cc1)Cl)C[C@]13CCN(CC1)Cc1ccccc1,active
7,C[C@@H]1CCCCO[C@H](CN(C)C(=O)Nc2cccc3ccccc23)[C@@H](C)CN([C@H](C)CO)C(=O)c2cc(NC(=O)C3CCCCC3)ccc2O1,inactive
8,C[C@H](CO)N1C[C@H](C)[C@H](CN(C)C(=O)Nc2ccccc2)Oc2ccc(NC(=O)Nc3ccc(C(F)(F)F)cc3)cc2CC1=O,inactive
9,c1ccc2c(c1)-c1ccc3ccc4cccc5cc-2c1c3c45,inactive
10,C[C@@H]1CN([C@@H](C)CO)C(=O)c2cc(NC(=O)Nc3cccc4ccccc34)ccc2O[C@H]1CN(C)C(=O)Nc1cccc2ccccc12,inactive
11,C[C@@H]1CN([C@@H](C)CO)C(=O)c2cc(NC(=O)Cn3cnnn3)ccc2O[C@@H]1CN(C)Cc1ccc(C(F)(F)F)cc1,inactive
12,C[C@@H]1CCCCO[C@@H](CN(C)Cc2ccc(Cl)c(Cl)c2)[C@@H](C)CN([C@H](C)CO)C(=O)c2cc(NS(=O)(=O)c3ccc(F)cc3)ccc2O1,inactive
13,O=c1ccoc2cc(O)c([C@H]3O[C@H](CO)[C@@H](O)[C@H](O)[C@@H]3O)c(O)c12,inactive
14,C[C@H](CO)N1C[C@H](C)[C@H](CN(C)S(=O)(=O)c2ccc(Cl)cc2)Oc2ccc(NC(=O)Nc3ccc(C(F)(F)F)cc3)cc2CC1=O,active
15,C[C@H](CO)N1C[C@H](C)[C@@H](CN(C)Cc2ccc(C(F)(F)F)cc2)Oc2ccc(NC(=O)CCC(F)(F)F)cc2C1=O,inactive
16,C[C@H](CO)N1C[C@H](C)[C@H](CN(C)C(=O)C2CCCCC2)OCCCC[C@H](C)Oc2ccc(NS(=O)(=O)c3ccc(Cl)cc3)cc2C1=O,inactive
17,CO[C@H]1CN(C)C(=O)c2cc(NC(=O)Nc3ccc(Cl)cc3)ccc2OC[C@@H](C)N(C(=O)Nc2c(C)noc2C)C[C@H]1C,inactive
18,C[C@@H]1CN([C@@H](C)CO)C(=O)Cc2cc(NC(=O)Cc3ccccc3)ccc2O[C@@H]1CN(C)Cc1ccc(Cl)c(Cl)c1,active
19,O=C1Nc2ccc(I)cc2C1=Cc1cc(Br)c(O)c(Br)c1,active
20,OC[C@H]1O[C@@H](Nc2ccccn2)[C@@H](O)[C@@H](O)[C@@H]1O,inactive
